Values without a mark were called inactive. Results filed as inconclusive are left out. Where a call stands in place of a potency, no number is given. Active and inactive are the calls of the source. Unless noted, calls follow the shape of the dose curve; as a rule, active = well fitted curve in the direction sought with a large enough effect; inconclusive = small, poorly fitted or top-dose-only effect, or another doubt; inactive = no such curve, though single readings can be large; an effect the other way counts as inactive or inconclusive.
Assays:
[1] = target: Cytochrome P450 2C19 (Homo sapiens) (UniProt P33261); test: qHTS Assay for Inhibitors and Substrates of Cytochrome P450 2C19 (AID 899); also: nearly all actives have a fitted effect of over 60% in size; also: potency is read from the fitted curve at half-maximal effect
Cytochrome P450 2C19 (Homo sapiens), sequence (P33261 whole entry, looked up): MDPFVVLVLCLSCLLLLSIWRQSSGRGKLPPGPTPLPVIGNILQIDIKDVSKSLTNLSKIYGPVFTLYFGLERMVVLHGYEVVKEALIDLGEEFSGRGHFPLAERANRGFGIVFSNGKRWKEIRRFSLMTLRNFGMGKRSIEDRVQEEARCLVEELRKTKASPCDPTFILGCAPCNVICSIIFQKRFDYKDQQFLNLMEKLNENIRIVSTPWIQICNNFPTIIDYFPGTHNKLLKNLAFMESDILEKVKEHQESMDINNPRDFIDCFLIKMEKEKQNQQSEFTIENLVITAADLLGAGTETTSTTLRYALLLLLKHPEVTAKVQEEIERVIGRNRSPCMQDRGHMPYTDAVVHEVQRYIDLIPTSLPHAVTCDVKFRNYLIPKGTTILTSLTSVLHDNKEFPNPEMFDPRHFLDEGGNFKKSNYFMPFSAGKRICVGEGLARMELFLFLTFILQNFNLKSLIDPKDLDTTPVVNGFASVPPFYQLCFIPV
How it was run: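 Reactions contain 5nM enzyme, 10uM Luciferin-H EGE (KM) and 50mM KPO4; compound preincubates 10 min at 37C, NADPH regeneration starts turnover for 60 min. Luminescence after detection reagent gives activity.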

[2] = Confirmation and Secondary Assay for Modulators of Hemoglobin Beta Chain Splicing at IVS2 654 locus (AID 910);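 also: HeLa cells stably carrying EGFP split by mutant beta-globin IVS2-654 intron; per-well total GFP intensity by laser scanning cytometry after 2-day treatment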
How it was run: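 Readout: per-well total peak green fluorescence (488 nm ex, 500–520 nm em) from objects 5–250 µm, reflecting correct splicing of an EGFP-654 reporter. Compounds were applied for 2 days at 37 °C to overnight-plated HeLa EGFP-654 cells; controls were DMSO and 500 nM IVS2-654 PNA.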

[3] = Confirmation and Secondary Assay for Modulators of Hemoglobin Beta Chain Splicing at IVS2 705 locus (AID 930);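 also: HeLa cells stably expressing the EGFP-705 splicing reporter; GFP fluorescence per well restored by corrected splicing of the IVS2-705 intron in EGFP; series mostly up to about 46 µM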
How it was run: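 HeLa EGFP-705 reporter; 500 cells/well, o/n 37C 5% CO2; cpd 2 d; 488 ex/500-520 em laser scan; total peak GFP intensity/well. Ref: 500 nM […] antisense PNA.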

[4] = qHTS Assay for Identification of Small Molecule Agonists for Hypoxia Response Element Signaling Pathway (AID 914; active = well fitted activation curve with a large enough effect in the signal ratio, with a control signal flat, not every such curve was filed as active; the % refers to the signal ratio; also: potency is read from the fitted curve at half-maximal effect); details: ME-180 (cervical carcinoma) HRE-bla reporter, beta-lactamase ratio, CoCl2, 17 h; activation: stronger effect = higher value
How it was run: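 Read-out: CCF4 FRET ratio of 460nm to 530nm emission (excitation 405nm) after 2.5 hours at room temperature, taken from HRE-bla ME-180 cells that had been exposed to compound and EC50 CoCl2 for 17 hours.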

[5] = target: Guanine nucleotide-binding protein G(i) subunit alpha-1 (Homo sapiens) (UniProt P63096); test: qHTS Assay for Inhibitors of RGS12 GoLoco Motif Activity (Green Fluorophore) (AID 879);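 also: negative values mean loss of peptide binding seen as reduced polarization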
How it was run: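 A drop in FITC polarization marked displacement of the FITC-tagged RGS12 GoLoco peptide (10 nM) from Gαi1 (50 nM). Compounds were incubated 10 min at room temperature in Tris pH 7.5 buffer containing 150 mM NaCl, 0.1 mM GDP and 0.05% NP40; unlabeled peptide titration served as control.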

[6] = qHTS Assay for Identification of Small Molecule Agonists for Thrombopoietin (TPO) Signaling Pathway (AID 917)
How it was run: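 Human TPO receptor–transfected Ba/F3 cells (murine, IL-3-dependent) in IL-3-deficient medium; compounds plus TPO at EC50, 26 pM final; 24 hrs, 37 C; GpIIb-luciferase luminescence after 10 min RT detection.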

[7] = target: Muscarinic acetylcholine receptor M1 (Rattus norvegicus) (UniProt P08482); test: qHTS Assay for Antagonists of Acetylcholine Muscarinic M1 Receptor: Measurement of IP-One Response (AID 944); also: nearly all actives have a fitted effect of over 75% in size
Muscarinic acetylcholine receptor M1 (Rattus norvegicus), sequence (P08482 whole entry, looked up): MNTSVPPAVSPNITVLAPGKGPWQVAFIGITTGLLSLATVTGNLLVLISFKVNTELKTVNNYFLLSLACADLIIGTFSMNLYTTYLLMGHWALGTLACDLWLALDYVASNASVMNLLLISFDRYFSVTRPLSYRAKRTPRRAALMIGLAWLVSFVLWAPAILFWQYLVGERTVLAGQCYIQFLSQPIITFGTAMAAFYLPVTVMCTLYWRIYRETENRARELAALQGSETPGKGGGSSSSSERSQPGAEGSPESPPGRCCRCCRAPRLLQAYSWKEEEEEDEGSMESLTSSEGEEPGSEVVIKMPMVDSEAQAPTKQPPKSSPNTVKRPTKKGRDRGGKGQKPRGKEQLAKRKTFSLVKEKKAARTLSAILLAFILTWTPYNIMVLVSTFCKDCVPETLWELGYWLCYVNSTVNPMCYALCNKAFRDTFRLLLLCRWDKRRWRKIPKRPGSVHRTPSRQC
How it was run: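 Read-out: HTRF competition between d2-IP1 and Eu-cryptate anti-IP1 antibody, emission 620 and 665 nm. Stimulus was carbachol, EC80 (200 nM), for 30 min in M1-CHO cells (rat receptor), after 10 min compound pre-treatment.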

[8] = target: Pyruvate kinase (Leishmania mexicana) (UniProt Q27686); test: qHTS Validation Assay for Inhibitors of Leishmania Mexicana Pyruvate Kinase (AID 945)
How it was run: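 Substrate mix (0.5 mM PEP, 0.1 mM ADP, 7 mM MgCl2, 50 mM KCl, pH 7.2 imidazole) received compound by pin tool, then 0.2 nM LmPYK E451W. After 1 h at room temperature, PKLight was added and luminescence measured.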

[9] = target: Pyruvate kinase PKM (Homo sapiens) (UniProt P14618); test: qHTS Assay for Activators of Human Muscle Pyruvate Kinase (AID 954; active = well fitted curve in the direction sought with a large enough effect, not every such curve was filed as active)
Pyruvate kinase PKM (Homo sapiens), sequence (P14618 whole entry, looked up): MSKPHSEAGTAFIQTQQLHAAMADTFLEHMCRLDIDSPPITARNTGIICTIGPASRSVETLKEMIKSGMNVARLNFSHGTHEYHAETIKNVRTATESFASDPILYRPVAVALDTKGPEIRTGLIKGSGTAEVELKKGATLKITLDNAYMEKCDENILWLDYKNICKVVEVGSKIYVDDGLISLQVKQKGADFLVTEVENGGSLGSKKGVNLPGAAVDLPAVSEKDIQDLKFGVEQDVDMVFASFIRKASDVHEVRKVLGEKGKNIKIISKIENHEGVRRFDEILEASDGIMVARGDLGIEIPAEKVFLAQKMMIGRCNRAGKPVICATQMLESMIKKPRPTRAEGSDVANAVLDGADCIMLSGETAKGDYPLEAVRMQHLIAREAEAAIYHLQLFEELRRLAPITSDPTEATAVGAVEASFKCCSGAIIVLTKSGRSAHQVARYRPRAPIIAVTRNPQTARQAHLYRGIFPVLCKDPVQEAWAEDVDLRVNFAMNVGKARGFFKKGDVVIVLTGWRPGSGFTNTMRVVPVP
How it was run: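 Compound pinned into substrate mix (0.5 mM PEP, 0.1 mM ADP), then 0.1 nM PKM2 added; 1 h, RT. Stop/detection luciferase reagent added, luminescence read. Normalized to no-inhibition and no-enzyme or reference-inhibitor controls.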

[10] = target: Alpha-galactosidase A (Homo sapiens) (UniProt P06280); test: Counterscreen for Glucocerebrosidase Inhibitors: qHTS Assay for Human alpha-Galactosidase at pH 4.5 (AID 992)
Alpha-galactosidase A (Homo sapiens), sequence (P06280 whole entry, looked up): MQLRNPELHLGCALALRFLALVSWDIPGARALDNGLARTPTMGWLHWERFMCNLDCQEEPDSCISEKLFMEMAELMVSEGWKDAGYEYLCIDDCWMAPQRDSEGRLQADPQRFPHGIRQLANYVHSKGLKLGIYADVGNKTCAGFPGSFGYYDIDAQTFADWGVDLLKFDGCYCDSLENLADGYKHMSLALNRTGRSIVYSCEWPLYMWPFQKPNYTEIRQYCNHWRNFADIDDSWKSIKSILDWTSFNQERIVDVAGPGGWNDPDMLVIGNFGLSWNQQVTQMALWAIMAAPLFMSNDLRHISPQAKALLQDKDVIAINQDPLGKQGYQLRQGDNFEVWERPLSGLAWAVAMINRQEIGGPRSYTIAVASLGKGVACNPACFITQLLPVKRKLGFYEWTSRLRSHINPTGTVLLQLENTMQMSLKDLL
How it was run: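 Steps: enzyme (2 nM final), then compound across 0.7 nM to 77 uM, then 80 uM fluorogenic galactopyranoside substrate; incubate 20 min at room temperature; quench at pH 10; measure fluorescence at 365/440 nm.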

[11] = target: alpha-glucosidase (Oryza sativa, rice) (UniProt Q653V4); test: Counterscreen for Glucocerebrosidase Inhibitors: qHTS Assay for Rice alpha-Glucosidase at pH 5.0 (AID 997)
How it was run: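 Endpoint fluorogenic assay at pH 5.0: compounds (0.7 nM to 77 uM) titrated against 4 nM rice enzyme and 400 uM 4-MU-alpha-glucoside for 20 min at room temperature; NaOH/glycine stop, read ex 365/em 440 nm, Hill-fitted AC50.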

[12] = target: DNA dC->dU-editing enzyme APOBEC-3G (Homo sapiens) (UniProt Q9HC16); test: qHTS for inhibitors of Vif-A3G interactions: Validation (AID 588379)
DNA dC->dU-editing enzyme APOBEC-3G (Homo sapiens), sequence (Q9HC16 whole entry, looked up): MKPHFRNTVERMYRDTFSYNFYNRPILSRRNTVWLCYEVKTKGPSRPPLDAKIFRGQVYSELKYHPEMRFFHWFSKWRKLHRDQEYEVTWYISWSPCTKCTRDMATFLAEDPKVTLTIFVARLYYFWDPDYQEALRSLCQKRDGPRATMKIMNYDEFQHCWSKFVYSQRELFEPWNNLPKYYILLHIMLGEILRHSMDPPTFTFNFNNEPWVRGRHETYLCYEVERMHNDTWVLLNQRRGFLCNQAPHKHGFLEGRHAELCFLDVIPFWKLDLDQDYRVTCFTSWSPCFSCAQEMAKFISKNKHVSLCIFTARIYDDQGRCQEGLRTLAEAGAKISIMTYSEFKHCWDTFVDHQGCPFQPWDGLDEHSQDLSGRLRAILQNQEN
How it was run: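 Yellow fluorescence (Ex 488, Em 500-530) of Vif-coexpressing HeLa A3G-eYFP cells, scanned by Acumen cytometer, reports blocked A3G degradation. Cells plated at 700/well overnight at 37 deg C before compound addition, then a further overnight compound incubation at 37 deg C.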

[13] = target: Cytochrome P450 2D6 (Homo sapiens) (UniProt P10635); test: qHTS Assay for Inhibitors and Substrates of Cytochrome P450 2D6 (AID 891); also: potency is read from the fitted curve at half-maximal effect; nearly all actives have a fitted effect of over 60% in size
Cytochrome P450 2D6 (Homo sapiens), sequence (P10635 whole entry, looked up): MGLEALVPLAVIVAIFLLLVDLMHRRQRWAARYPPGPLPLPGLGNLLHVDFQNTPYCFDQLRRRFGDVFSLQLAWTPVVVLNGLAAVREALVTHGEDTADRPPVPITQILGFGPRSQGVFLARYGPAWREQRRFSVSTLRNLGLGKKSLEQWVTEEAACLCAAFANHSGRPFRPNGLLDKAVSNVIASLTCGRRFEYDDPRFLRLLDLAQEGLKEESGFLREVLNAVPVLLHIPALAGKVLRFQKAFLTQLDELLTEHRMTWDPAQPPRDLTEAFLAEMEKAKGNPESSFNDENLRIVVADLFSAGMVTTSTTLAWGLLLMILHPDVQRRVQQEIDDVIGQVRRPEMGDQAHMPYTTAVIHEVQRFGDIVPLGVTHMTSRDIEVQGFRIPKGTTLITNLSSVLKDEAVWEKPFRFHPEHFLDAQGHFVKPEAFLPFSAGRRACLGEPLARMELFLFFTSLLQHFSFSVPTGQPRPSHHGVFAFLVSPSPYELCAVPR
How it was run: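 Luminescent read-out of luciferin formed by 5 nM human CYP2D6 demethylating 30 uM Luciferin-ME EGE (Km level) over 60 min at room temperature after NADPH regeneration addition. Data normalized to full inhibition by 1.43 uM quinidine.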

[14] = target: Cytochrome P450 2C9 (Homo sapiens) (UniProt P11712); test: qHTS Assay for Inhibitors and Substrates of Cytochrome P450 2C9 (AID 883); also: nearly all actives have a fitted effect of over 60% in size; also: potency is read from the fitted curve at half-maximal effect
Cytochrome P450 2C9 (Homo sapiens), sequence (P11712 whole entry, looked up): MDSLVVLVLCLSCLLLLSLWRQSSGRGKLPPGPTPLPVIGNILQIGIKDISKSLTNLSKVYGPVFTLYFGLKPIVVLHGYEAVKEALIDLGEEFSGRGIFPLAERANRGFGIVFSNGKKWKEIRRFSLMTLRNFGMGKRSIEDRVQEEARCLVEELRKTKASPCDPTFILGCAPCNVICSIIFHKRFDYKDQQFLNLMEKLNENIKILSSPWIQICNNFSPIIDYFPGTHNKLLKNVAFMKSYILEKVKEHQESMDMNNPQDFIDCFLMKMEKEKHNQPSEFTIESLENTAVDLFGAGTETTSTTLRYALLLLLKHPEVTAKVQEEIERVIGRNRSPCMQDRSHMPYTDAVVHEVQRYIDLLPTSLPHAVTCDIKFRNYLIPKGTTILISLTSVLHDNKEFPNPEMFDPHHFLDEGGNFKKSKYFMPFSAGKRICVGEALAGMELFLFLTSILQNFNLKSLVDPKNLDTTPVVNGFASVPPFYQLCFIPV
How it was run: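 Turnover of Luciferin-H (100uM, KM) by 10nM human CYP2C9 was measured over 60 min at 37C with NADPH regeneration; inhibitors and some substrates reduce luminescence. Data normalized to sulphaphenazole 57uM.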

[15] = target: Rap guanine nucleotide exchange factor 3 (Homo sapiens) (UniProt O95398); test: Counterscreen qHTS for antagonist of cAMP-regulated guanine nucleotide exchange factor 3 (EPAC1) (AID 1645888);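 also: fluorescence loss as bound BODIPY-GDP is released from Rap1B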
Rap guanine nucleotide exchange factor 3 (Homo sapiens), sequence (O95398 whole entry, looked up): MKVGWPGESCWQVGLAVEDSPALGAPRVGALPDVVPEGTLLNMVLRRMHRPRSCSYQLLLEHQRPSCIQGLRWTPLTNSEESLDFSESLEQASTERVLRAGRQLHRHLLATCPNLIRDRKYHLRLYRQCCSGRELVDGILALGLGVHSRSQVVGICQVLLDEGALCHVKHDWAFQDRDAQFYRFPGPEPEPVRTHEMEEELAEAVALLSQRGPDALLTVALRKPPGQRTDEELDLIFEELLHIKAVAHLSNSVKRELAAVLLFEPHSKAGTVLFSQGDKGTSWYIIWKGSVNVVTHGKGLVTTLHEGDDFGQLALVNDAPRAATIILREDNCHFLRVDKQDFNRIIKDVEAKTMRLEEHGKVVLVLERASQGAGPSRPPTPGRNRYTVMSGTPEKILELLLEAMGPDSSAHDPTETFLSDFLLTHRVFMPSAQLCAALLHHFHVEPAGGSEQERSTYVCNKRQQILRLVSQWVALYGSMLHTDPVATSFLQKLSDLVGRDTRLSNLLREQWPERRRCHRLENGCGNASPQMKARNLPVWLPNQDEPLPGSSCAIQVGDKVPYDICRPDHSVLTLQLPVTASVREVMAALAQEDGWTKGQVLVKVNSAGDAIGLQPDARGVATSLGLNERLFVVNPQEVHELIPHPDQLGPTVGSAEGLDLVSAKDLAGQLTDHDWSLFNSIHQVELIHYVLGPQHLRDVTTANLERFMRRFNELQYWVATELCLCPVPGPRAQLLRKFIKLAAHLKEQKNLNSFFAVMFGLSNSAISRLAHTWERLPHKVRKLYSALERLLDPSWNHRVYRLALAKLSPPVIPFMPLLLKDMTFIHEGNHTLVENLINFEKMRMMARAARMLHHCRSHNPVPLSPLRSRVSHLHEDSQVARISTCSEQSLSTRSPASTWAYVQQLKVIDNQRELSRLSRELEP
How it was run: (§1)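 Rap1B-BODIPY-GDP 250 nM + GDP 50 uM; cpds 7-pt, final 9.74 nM–152 uM (activator mode) or from 7.32 nM upwards (inhibitor mode); RT; FI 480/540 nm at 5 and 30 min, then ± cAMP, reread.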

[16] = target: Rap guanine nucleotide exchange factor 3 (Homo sapiens) (UniProt O95398); test: Counterscreen qHTS for agonist of cAMP-regulated guanine nucleotide exchange factor 3 (EPAC1) (AID 1645889); also: nearly all actives have a fitted effect of over 40% in size
How it was run: as §1

[17] = target: Dual specificity protein kinase CLK4 (Homo sapiens) (UniProt Q9HAZ1); test: qHTS Assay for Inhibitors of CDC-like Kinase 4 (ADP-Glo Assay) (AID 1771); also: potency is read from the fitted curve at half-maximal effect; nearly all actives have a fitted effect of over 70% in size
Dual specificity protein kinase CLK4 (Homo sapiens), sequence (Q9HAZ1 whole entry, looked up): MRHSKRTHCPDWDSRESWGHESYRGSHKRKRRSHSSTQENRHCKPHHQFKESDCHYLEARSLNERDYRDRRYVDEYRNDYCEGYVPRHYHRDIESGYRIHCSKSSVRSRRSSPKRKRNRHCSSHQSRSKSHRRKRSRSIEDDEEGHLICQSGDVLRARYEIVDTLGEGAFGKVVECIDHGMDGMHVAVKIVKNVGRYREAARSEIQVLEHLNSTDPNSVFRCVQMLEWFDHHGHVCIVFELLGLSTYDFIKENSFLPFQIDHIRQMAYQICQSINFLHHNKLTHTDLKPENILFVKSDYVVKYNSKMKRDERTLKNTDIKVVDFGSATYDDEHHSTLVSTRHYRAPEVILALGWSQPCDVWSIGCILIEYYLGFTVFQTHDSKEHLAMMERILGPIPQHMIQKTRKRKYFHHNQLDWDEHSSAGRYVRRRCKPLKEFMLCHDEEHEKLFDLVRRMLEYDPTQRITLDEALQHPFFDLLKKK
How it was run: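 25 nM Clk4, 100 uM RS peptide, 1 uM ATP (final); 2 mM MgCl2, 0.5 mM EGTA, 2.5 mM DTT, 0.01% Triton X-100; 1 hr RT. ADP-Glo readout: ATP depletion 45 min, conversion/luciferase 30 min, luminescence.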

Compound: FC(F)(F)c1ccccc1-c1nccc(NCc2ccccc2)n1
- Potency [1]: 6.31 µM (active)
- Potency [2]: inactive
- outcome [3]: inactive

Compound: COc1ccc(CNc2nc(-c3ccoc3)nc3ccccc23)c(OC)c1
- Potency [2]: inactive
- outcome [3]: inactive

Compound: Cc1cccc(CNc2ncnc3ccc(-c4c(C)noc4C)cc23)c1
- Potency [1]: 5.01 µM (active)
- Potency [2]: inactive
- outcome [3]: inactive

Compound: O=c1c(-c2ccc(F)cc2)nc2cnc(N3CCOCC3)nc2n1-c1ccccc1
- Potency [4]: 1.26 µM (active)

Compound: Cc1cnc(CNc2cc(-c3ccoc3)ncn2)cn1
- Potency [2]: inactive
- outcome [3]: inactive

Compound: Cc1ccccc1-c1nc(NCc2cccnc2)c2ccccc2n1
- Potency [2]: inactive
- outcome [3]: inactive

Compound: Cc1cnc(CNc2nc(-c3ccc(N(C)C)cc3)nc3ccccc23)cn1
- Potency [2]: inactive

Compound: Cn1cc(C(F)(F)F)nc1-c1ccc(OC[C@@H](O)CNCCOc2ccc(O)c(C(N)=O)c2)cc1
- Potency [5]: inactive
- outcome [6]: inactive
- Potency [7]: inactive
- outcome [8]: inactive
- outcome [9]: inactive
- outcome [10]: inactive
- outcome [11]: inactive
- outcome [12]: inactive

Compound: CC(=O)NCCNc1ncncc1-c1ccccc1C(F)(F)F
- Potency [2]: inactive
- outcome [3]: inactive

Compound: CN(C)Cc1ccccc1-c1nccc(NCc2cccs2)n1
- Potency [13]: 1.58 µM (active)
- Potency [2]: inactive
- outcome [3]: inactive

Compound: CS(=O)(=O)Nc1cccc(-c2nc(NCCN3CCOCC3)c3ccccc3n2)c1
- Potency [2]: inactive
- outcome [3]: inactive

Compound: COc1ccc(CNc2cc(-c3ccccc3CN(C)C)ncn2)c(OC)c1
- Potency [2]: inactive
- outcome [3]: inactive

Compound: FC(F)(F)c1ccccc1-c1cncnc1Nc1ccccc1
- Potency [1]: 7.94 µM (active)
- Potency [2]: inactive

Compound: CC(=O)NCCNc1nc(-c2ccc(N(C)C)cc2)nc2ccccc12
- outcome [3]: inactive

Compound: O=C(c1cc(C(F)(F)F)cc(C(F)(F)F)c1)N1CCC2(CC1)CN(c1ccncc1)C2
- Potency [14]: 3.98 µM (active)

Compound: COc1ccc2[nH]cc(CCNc3ccnc(-c4cccc(NS(C)(=O)=O)c4)n3)c2c1
- Potency [2]: inactive
- outcome [3]: inactive

Compound: CN(C)c1ccc(-c2nc(N(C)C)c3ccccc3n2)cc1
- activity change, negative = inhibition [14]: 118% [at 2.29 µM]
- Potency [13]: 7.94 µM (active)
- Potency [2]: inactive
- outcome [3]: inactive

Compound: Cc1noc(C)c1-c1nc(N2CCOCC2)c2ccccc2n1
- Potency [2]: inactive

Compound: Cc1cnc(CNc2ncnc3ccc(-c4ccccc4CN(C)C)cc23)cn1
- activity change, negative = inhibition [14]: 39% [at 2.29 µM]
- Potency [13]: 2.51 µM (active)
- Potency [2]: inactive
- outcome [3]: inactive

Compound: Cn1cccc1C(=O)N1CCC2(CCCN(Cc3ccncc3)C2)CC1
- Potency [14]: 1.58 µM (active)
- Potency [13]: 7.94 µM (active)

Compound: CS(=O)(=O)Nc1cccc(-c2nccc(-n3ccnc3)n2)c1
- Potency [2]: inactive
- activation [4]: -11.9%
- outcome [3]: inactive

Compound: c1nc(NCCN2CCOCC2)c2cc(-c3ccc4c(c3)OCO4)ccc2n1
- Potency [13]: 7.94 µM (active)
- Potency [2]: inactive
- outcome [3]: inactive

Compound: COc1ccc(Oc2ncc3nc(-c4ccc(F)cc4)c(=O)n(C)c3n2)cc1
- activation [4]: 16.5%

Compound: CCCCCc1c2c(cc(O)c1C(=O)O)OC(=O)c1cc(C(=O)CCCC)c(OC)cc1O2
- outcome [15]: inactive
- outcome [16]: inactive

Compound: CS(=O)(=O)c1ccc(Cn2c3c(c4cc(F)cc(F)c42)CCC[C@H]3CC(=O)O)cc1
- Potency [14]: inactive
- outcome [12]: inactive

Compound: CN(C)c1ncc2nc(-c3cc(F)cc(F)c3)c(=O)n(Cc3cccs3)c2n1
- Potency [1]: inactive
- Potency [4]: 0.126 µM (active)

Compound: O=C(O)c1cc(=O)c2cccc(O)c2[nH]1
- Potency [2]: inactive
- outcome [3]: inactive

Compound: CN(C)c1ncc2nc(CCc3ccccc3)c(=O)n(Cc3ccc(F)cc3)c2n1
- Potency [1]: 0.794 µM (active)

Compound: COc1ccc(CNc2cc(-c3ccccc3C)ncn2)c(OC)c1
- activation [4]: 2.85%

Compound: CCCCCCCCCCCCCC(=O)O[C@H](CC(=O)O)C[N+](C)(C)C
- outcome [12]: inactive

Compound: OC[C@H]1O[C@@H](n2cnc3c(NCc4ccco4)ncnc32)[C@H](O)[C@@H]1O
- outcome [12]: inactive

Compound: COc1cccc(-c2ccc3ncnc(NCc4ccccc4OC)c3c2)c1
- Potency [2]: inactive
- outcome [3]: inactive

Compound: Cc1ccccc1-c1nc(N(C)Cc2ccco2)c2ccccc2n1
- Potency [13]: 3.16 µM (active)
- Potency [17]: 28.2 µM (active)

Compound: Clc1cccc2c1CN(C1=NCCN1)C2
- outcome [12]: inactive

Compound: COCCNc1nc(-c2ccccc2C)nc2ccccc12
- outcome [3]: inactive

Compound: COc1ccc(CNc2ncnc3ccc(-c4c(C)noc4C)cc23)c(OC)c1
- Potency [4]: 2 µM (active)
- Potency [17]: 15.8 µM (active)

Compound: Cn1cccc1C(=O)N1CCC2(CCCN(c3cccc(-c4ccccc4)c3)C2)CC1
- Potency [14]: 3.98 µM (active)

— PubChem BioAssay (NCATS)
